Screens: PubChem, Broad Institute
This is one part of a sample in which hits are shown more often than they occur.
STK33 inh – inhibitors of human STK33 kinase. Q9BYT3. ADP-Glo luminescence, MBP substrate. inhibition, % at 12.5 µM. hit rate 0.44% among 27,000; in the data active = inhibition above about 20%; inconclusive = no clear call, values can overlap the other calls
Target sequence (Q9BYT3 whole entry, looked up): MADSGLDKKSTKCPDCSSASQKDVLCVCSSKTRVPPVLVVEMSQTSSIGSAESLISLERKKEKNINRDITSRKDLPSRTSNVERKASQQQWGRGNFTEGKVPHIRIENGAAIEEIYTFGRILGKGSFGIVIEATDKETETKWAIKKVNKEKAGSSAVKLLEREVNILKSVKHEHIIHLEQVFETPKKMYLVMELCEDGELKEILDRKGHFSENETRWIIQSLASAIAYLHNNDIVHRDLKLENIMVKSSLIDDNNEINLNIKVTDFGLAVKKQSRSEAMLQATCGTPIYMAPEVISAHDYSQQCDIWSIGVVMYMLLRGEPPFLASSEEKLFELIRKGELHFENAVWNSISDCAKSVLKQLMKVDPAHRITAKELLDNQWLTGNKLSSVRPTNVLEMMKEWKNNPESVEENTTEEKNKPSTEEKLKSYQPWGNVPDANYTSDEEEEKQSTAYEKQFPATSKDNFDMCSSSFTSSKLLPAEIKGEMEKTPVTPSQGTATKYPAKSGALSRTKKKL
mut p53 react – mutant p53 pathway reactivation | SW480 PUMA-promoter luciferase | activation, % at 9.98 µM | hit rate 1.5% among 28,000 | AID 624151; in the data active = activation above about 52%; inconclusive = no clear call, values can overlap the other calls
NOMO-1 viab – STK33 inhibitor candidate reducing NOMO-1 cell viability; NOMO-1 AML viability, CellTiter-Glo luminescence, 72 h; inhibition, % (concentration not given with the values); hit rate 7.5% among 37,000; in the data active = inhibition above about 80%; inconclusive = no clear call, values can overlap the other calls
ID4 SMM – ID4 (human) binding; P47928; small molecule microarray, Flag-ID4 binding, fluorescence F/B; calls only; hit rate 1.2% among 31,000; AID 624137; call rule not given here;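 also: a binder raises fluorescence above local background on the spot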
Target sequence (P47928 whole entry, looked up): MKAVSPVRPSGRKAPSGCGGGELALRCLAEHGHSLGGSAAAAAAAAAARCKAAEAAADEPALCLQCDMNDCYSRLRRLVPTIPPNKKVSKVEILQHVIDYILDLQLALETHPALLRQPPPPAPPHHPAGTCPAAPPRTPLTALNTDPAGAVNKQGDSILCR
* marks the source's active call; other numbers are inactive results; i = inactive; ? = inconclusive; nt = no result shown; + = active, no number.

SMILES | STK33 inh | mut p53 react | NOMO-1 viab | ID4 SMM
C[C@H]1CN([C@@H](C)CO)C(=O)c2cccc(NC(=O)C3CCCCC3)c2O[C@H]1CN(C)Cc1ccc(Cl)c(Cl)c1 | nt | nt | 49.2 | nt
C[C@H](CO)N1C[C@H](C)[C@H](CN(C)S(=O)(=O)c2ccccc2)Oc2ccc(NC(=O)Nc3ccc(F)cc3)cc2CC1=O | 0.4 | nt | 94.8* | nt
COc1ccc(NC(=O)Nc2ccc3c(c2)C(=O)N([C@H](C)CO)C[C@H](C)[C@@H](CN(C)Cc2ccc(C(F)(F)F)cc2)OCCCC[C@@H](C)O3)cc1 | 1.5 | nt | 110.0* | nt
Cc1cccc(-n2c(C)nnc2SCC(=O)Nc2ccc(Br)cc2Cl)c1 | 6.3 | 10.0 | -12.4 | i
C[C@H]1CN([C@@H](C)CO)C(=O)c2cc(NC(=O)Nc3ccc(C(F)(F)F)cc3)ccc2O[C@H]1CN(C)Cc1ccc(Oc2ccccc2)cc1 | nt | nt | 83.0* | nt
COc1cc(OC2OC(COC3OCC(O)(CO)C3O)C(O)C(O)C2O)c2c(-c3ccc(O)c(O)c3)cc(=O)oc2c1 (stereo unspecified) | 1.1 | -4.2 | 25.8 | i
C[C@H]1CN([C@@H](C)CO)C(=O)Cc2cc(NC(=O)Nc3ccc(C(F)(F)F)cc3)ccc2O[C@H]1CN(C)C(=O)Nc1cccc2ccccc12 | -2.2 | nt | 62.1 | nt
CC1=CC(C)(C)N2C(=O)C(=O)c3cc(OC(=O)CN4C(=O)c5cccc6cccc(c56)C4=O)cc1c32 | 1.0 | -10.9 | 119.0* | i
COc1ccc(S(=O)(=O)N(C)C[C@@H]2Oc3ccc(NC(=O)Nc4ccc(C(F)(F)F)cc4)cc3CC(=O)N([C@@H](C)CO)C[C@H]2C)cc1 | nt | -37.0 | nt | i
CC(C)NC(=O)Nc1ccc2c(c1)C(=O)N([C@@H](C)CO)C[C@@H](C)[C@H](CN(C)Cc1ccc(C(=O)Nc3ccccc3N)cc1)O2 | nt | nt | 46.9 | nt
Cc1ccc(S(=O)(=O)Nc2cccc3c2O[C@H](CN(C)Cc2ccc(C(=O)Nc4ccccc4N)cc2)[C@H](C)CN([C@H](C)CO)C3=O)cc1 | nt | nt | 128.6* | nt
CSc1ccccc1NC(=O)c1cc2n(n1)C(C(F)(F)F)C1CCc3ccccc3C1N2 (stereo unspecified) | nt | nt | 71.6 | nt
COc1cc(NC(=O)COc2ccc(C(C)(C)C)cc2Br)c(OC)cc1Cl | 0.3 | 21.3 | 14.0 | i
COc1ccc(OC)c(C2C(C(=O)Nc3ccccc3OC)=C(C)Nc3ncnn32)c1 (stereo unspecified) | -2.9 | 9.2 | -15.5 | i
C[C@@H]1CN([C@H](C)CO)C(=O)c2cc(NS(=O)(=O)c3ccccc3)ccc2O[C@@H](C)CCCCO[C@H]1CN(C)C(=O)c1ccccc1 | nt | 3.9 | nt | i
COCCOC(=O)N1C(=O)[C@@]2(c3cc(C#Cc4ccc(OC)cc4)ccc31)[C@H](c1ccccc1OCCO)N1[C@H](c3ccccc3)[C@H](c3ccccc3)OC(=O)[C@H]1[C@@H]2C(=O)N1CCc2cc(OC)c(OC)cc2C1 | 10.1 | nt | nt | nt
Cc1ccc2c(CC(=O)NCc3ccco3)coc2c1C | -2.7 | -24.2 | 114.9* | i
COc1ccccc1N(Cc1cc2ccc(C)cc2[nH]c1=O)S(=O)(=O)c1ccccc1 | 1.7 | -2.6 | 107.5* | i
Oc1ccc(CNc2cccc(C(F)(F)F)c2)c2cccnc12 | nt | nt | 104.4* | nt
CC(C)CC#Cc1ccc2c(c1)O[C@@H](CN(C)C(=O)Nc1ccccc1F)[C@H](C)CN([C@H](C)CO)S2(=O)=O | nt | -8.3 | nt | nt
C[C@H](CO)N1C[C@H](C)[C@@H](CN(C)C(=O)Nc2ccccc2)Oc2c(NC(=O)c3nc4ccccc4s3)cccc2C1=O | nt | 0.2 | 14.4 | i
CC(C)NC(=O)Nc1cccc2c1O[C@H](CN(C)S(=O)(=O)c1cn(C)cn1)[C@@H](C)CN([C@@H](C)CO)C2=O | 3.2 | nt | 14.9 | nt
Cc1noc(C)c1S(=O)(=O)Nc1cccc2c1O[C@H](CN(C)Cc1ccc(C(=O)Nc3ccccc3N)cc1)[C@H](C)CN([C@H](C)CO)C2=O | nt | nt | 117.6* | nt
C[C@H](CO)N1C[C@H](C)[C@H](CN(C)C(=O)Nc2ccc(C(F)(F)F)cc2)Oc2c(NC(=O)CCCCCC(=O)Nc3ccccc3N)cccc2C1=O | nt | nt | 114.2* | nt
Cc1ccc(S(=O)(=O)Nc2cccc3c2O[C@H](CN(C)C(=O)Nc2ccc(C(F)(F)F)cc2)[C@H](C)CN([C@H](C)CO)C3=O)cc1 | nt | nt | 90.3* | nt
SMILES | STK33 inh | mut p53 react | NOMO-1 viab | ID4 SMM
Cc1ccc(S(=O)(=O)N(C)C[C@H]2Oc3c(NC(=O)Nc4ccc(F)cc4)cccc3C(=O)N([C@H](C)CO)C[C@H]2C)cc1 | nt | nt | 44.8 | nt
C[C@@H]1CN([C@@H](C)CO)C(=O)c2cc(NC(=O)Nc3cccc4ccccc34)ccc2O[C@H]1CN(C)Cc1ccc2c(c1)OCO2 | -1.1 | nt | 28.3 | nt
Cc1c(C#N)c(Sc2ccccc2Cl)nc2ccccc12 | 0.6 | nt | 0.7 | nt
C[C@H](CO)N1C[C@H](C)[C@H](CN(C)S(=O)(=O)c2ccc(Cl)cc2)Oc2ccc(NC(=O)Nc3ccc(F)cc3)cc2CC1=O | -3.3 | nt | 124.8* | nt
COC(=O)c1cc(NC(=S)NCc2cccnc2)cc(C(=O)OC)c1 | 0.5 | 14.2 | 106.4* | i
C[C@@H]1CN([C@@H](C)CO)C(=O)CCCn2nncc2CO[C@@H]1CN(C)Cc1ccc(O)cc1 | -0.4 | nt | nt | nt
Cc1ccc(Cl)cc1N(CC(=O)Nc1ccc(C(F)(F)F)cc1)S(C)(=O)=O | -2.1 | -10.9 | 118.1* | i
C[C@H]1CN([C@@H](C)CO)C(=O)c2cccc(NC(=O)CCCCCC(=O)Nc3ccccc3N)c2O[C@@H]1CN(C)Cc1ccc(-c2ccccc2)cc1 | nt | nt | 134.4* | nt
N#C/C(N=Cc1cccs1)=C(\C#N)NCc1c(F)cccc1Cl | nt | nt | 46.2 | nt
C[C@H](CO)N1C[C@H](C)[C@H](CN(C)Cc2ccc(C(F)(F)F)cc2)Oc2c(NC(=O)CCCCCC(=O)Nc3ccccc3N)cccc2C1=O | nt | nt | 114.6* | nt
Cc1ccc(OCC(=O)Nc2ccccc2C#N)cc1C | -0.6 | 83.3* | 11.9 | i
C[C@@H]1CN([C@@H](C)CO)C(=O)Cc2cc(NC(=O)Nc3ccccc3)ccc2O[C@H]1CN(C)C(=O)Nc1ccc(F)cc1 | nt | 12.0 | nt | i
N/C(=N\O)c1ccc(N2CCN(c3ncccc3C(F)(F)F)CC2)nc1 | nt | 141.8* | nt | i
Cc1ccc(OCC(=O)Nc2ccc(C)cc2[N+](=O)[O-])c(C)c1 | -0.1 | 88.8* | -17.0 | i
C[C@H]1CN([C@@H](C)CO)C(=O)c2cc(NC(=O)Nc3ccc4c(c3)OCO4)ccc2O[C@H]1CN(C)C(=O)Nc1ccc2c(c1)OCO2 | -0.3 | -5.0 | -2.9 | i
N=c1sc2ccccc2n1C(=O)OCc1ccccc1 | nt | nt | 2.7 | nt
CNC[C@H]1Oc2c(NC(=O)c3nc4ccccc4s3)cccc2C(=O)N([C@H](C)CO)C[C@@H]1C | nt | -76.8 | 97.3* | i
C[C@H]1CN([C@@H](C)CO)C(=O)c2cccc(NC(=O)Nc3ccc(C(F)(F)F)cc3)c2O[C@@H]1CN(C)CC1CCCCC1 | nt | nt | 81.6* | nt
O=C(C[C@@H]1CC[C@@H](NC(=O)C2CCC2)[C@H](CO)O1)NC1CCCCC1 | nt | nt | nt | i
C[C@H](CO)N1C[C@H](C)[C@H](CN(C)Cc2ccc(C(F)(F)F)cc2)Oc2ccc(NC(=O)Nc3cccc4ccccc34)cc2CC1=O | 4.7 | nt | 125.4* | nt
C[C@H]1CN([C@@H](C)CO)C(=O)Cc2cc(NC(=O)Nc3cccc4ccccc34)ccc2O[C@@H]1CN(C)Cc1ccc(C(=O)Nc2ccccc2N)cc1 | nt | nt | 28.6 | nt
COc1ccc2c(c1)O[C@H]1c3ccc(O)cc3OC[C@@H]21 | -0.5 | 16.0 | 20.4 | i
C[C@@H]1CN([C@H](C)CO)C(=O)c2cc(NC(=O)Nc3ccc4c(c3)OCO4)ccc2O[C@H]1CN(C)Cc1ccc(Cl)c(Cl)c1 | nt | nt | 49.1 | nt
